High-throughput results: PubChem, several laboratories
GDH-TPI inh: inhibits GDH-TPI coupling enzymes, artifact for Mtb FBA screen; actives 1.2% (n = 360,000); inhibition, % at 4.8 µM; GDH-TPI coupled enzyme counterscreen, NADH absorbance; in the data active = inhibition above about 30%;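 note: 0% = DMSO wells and 100% = wells lacking the enzyme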
DUSP3 inh: inhibitors of human VHR1 phosphatase (DUSP3) | inhibition, % at 13.3 µM | recombinant VHR phosphatase, pNPP absorbance | actives 0.52% (n = 290,000); in the data active = inhibition above about 50%
Target sequence (P51452 whole entry, looked up): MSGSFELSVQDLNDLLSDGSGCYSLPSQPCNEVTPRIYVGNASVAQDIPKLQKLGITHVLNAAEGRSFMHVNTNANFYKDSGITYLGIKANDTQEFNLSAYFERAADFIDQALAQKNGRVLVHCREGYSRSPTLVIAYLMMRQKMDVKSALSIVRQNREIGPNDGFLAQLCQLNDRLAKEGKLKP
Mtb betalactam: beta-lactam sensitization of Mtb H37Rv. actives 0.27% (n = 330,000). inhibition, % at 25 µM. M. tuberculosis H37Rv growth with meropenem, percent inhibition; call rule not given here;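 note: growth measured after seven days incubation then overnight dye step; 0% = bacteria only wells and 100% = bacteria with antibiotic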
Mtb FBA inh: Mtb fructose-bisphosphate aldolase inhibition. P9WQA3. purified M. tuberculosis FBA, fluorescence read-out. inhibition, % at 1 µM. actives 2.3% (n = 360,000). AID 588726; in the data active = inhibition above about 27%;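 note: 0% = vehicle and 100% = reference inhibitor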
Mtb hypoxia inh: reduces hypoxia-regulated biosensor signal in M. tuberculosis; M. tuberculosis hypoxia-regulated fluorescent reporter, fluorescence; fluorescence inhibition, % (test concentration not listed); actives 0.1% (n = 300,000); AID 1159583; in the data active = fluorescence inhibition mostly above about 23%, no sharp cut-off; inactive = mostly below about 17%
* marks the source's active call; other numbers are inactive results; . = no result shown; + = active, no number. Most compounds without a hit are left out; they make up all but 3.6% or so of the library.

SMILES | GDH-TPI inh | DUSP3 inh | Mtb betalactam | Mtb FBA inh | Mtb hypoxia inh
COc1ccc(N=CC2=C(O)CCCC2=O)cc1 | 37.0* | -3.9 | 96.1 | -2.5 | 5.1
O=C(N/N=C/c1ccc2ncccc2c1)c1cc(-c2cccs2)nc2ccccc12 | 39.1* | 30.1 | 61.5 | 14.0 | .
CCOC(=O)Cc1c(C)nc(N)[nH]c1=O | 1.2 | 5.6 | -2.3 | 0.2 | 9.3
O=C(O)c1cc(-c2cccs2)nc2cc3c(cc12)OCCO3 | 8.9 | 7.8 | 5.2 | + | .
COc1cccc(Nc2c(Nc3cccc(OC)c3)c(=O)c2=O)c1 | 6.4 | 59.0* | 2.3 | 6.6 | 4.9
CCn1c(SCC(=O)NC2CCCCC2)nnc1-c1cccs1 | 6.4 | -18.6 | 8.1 | 4.7 | -2.2
COc1ccc(NC(=O)c2cc(C)nc3ccccc23)cc1S(=O)(=O)N1CCOCC1 | 6.1 | . | -11.2 | 2.1 | 4.2
Cc1ccc2occ(/C=N/O)c(=O)c2c1 | 0.8 | 6.2 | 53.5 | 0.7 | .
Cc1cc(C)c(S(=O)(=O)c2ccccc2C)c(Cl)n1 | 4.3 | 28.7 | 2.8 | -0.3 | 1.9
C=CCCC(Cc1ccc(F)cc1)C(=O)OCC(NC(=O)C(CC=C)CC(=O)NCCO)C(C)(C)C (configuration not stated) | . | . | . | . | 10.0
Cc1c(C)c2c(OCC(=O)N[C@@H](Cc3ccccc3)C(=O)O)cc3c(c2oc1=O)CCC(C)(C)O3 | 38.2* | 4.3 | -1.2 | + | .
COc1ccccc1OCCn1cc(/C=N/NC(=O)c2ccncc2)c2ccccc21 | 53.7* | 38.8 | 98.4 | -1.0 | .
CCN(CC)N=Nc1[nH]nc2nc(C)cc(C)c12 | 31.6* | 7.1 | 48.5 | -9.3 | 12.0
CN1CCN(CCC(=O)NN=Cc2ccccc2F)CC1 | . | . | . | . | -0.5
CC(C)(C)c1nnc(NN=Cc2ccc(Br)cc2)n(N)c1=O | . | . | . | . | 5.7
O=C(NCc1ccccn1)c1cc(-c2ccc(Br)cc2)nc2ccccc12 | 9.3 | 1.3 | 5.8 | 4.6 | 5.5
CCCSc1nc2sc3c(c2c(=O)[nH]1)CCN(Cc1ccccc1)C3 | 7.8 | -16.7 | 4.5 | 85.8* | .
O=C(NN=CC1CC=CCC1)c1cc2ccccc2cc1O (configuration not stated) | . | . | . | . | 1.4
Cc1noc(C)c1NC(=O)N(C)CC1Oc2ccc(NC(=O)NC3CCCCC3)cc2C(=O)N(C(C)CO)CC1C (configuration not stated) | . | . | . | . | 1.3
CCCCNC(=O)C1CC=CC2CCN(Cc3ccc(Cl)c(Cl)c3)C(=O)C21 (configuration not stated) | . | . | . | . | -9.0
CCCn1nnnc1NCc1c(Cl)cccc1Cl | -2.9 | 18.1 | 3.5 | 2.2 | -0.7
COc1cc(NC(=O)CCCOc2ccc(Cl)cc2Cl)c(C(=O)O)cc1OC | 13.0 | 11.6 | -1.7 | 0.6 | 7.3
O=C(NN=Cc1c(F)c(F)c(F)c(F)c1F)c1ccc(-c2ccccc2)cc1 | . | . | . | . | 15.8
COc1ccc(CCNc2oc(-c3ccc(OC)c(OC)c3)nc2C#N)cc1 | 36.0* | -3.7 | -5.2 | + | 16.4
c1ccc2sc(-c3ccc4c(c3)OCO4)nc2c1 | 18.4 | 8.6 | -4.1 | 130.1* | 0.0
SMILES | GDH-TPI inh | DUSP3 inh | Mtb betalactam | Mtb FBA inh | Mtb hypoxia inh
COCC(=O)/C=C1\Sc2ccccc2N1C | 36.6* | -18.6 | 1.2 | -6.1 | 11.3
O=C(O)c1ccc(N/N=C/c2ccncc2)cc1 | 31.6* | 26.8 | 0.9 | -3.9 | .
O=C(Nc1cccc(-c2cn3ccccc3n2)c1)c1ccccc1 | 4.3 | -7.7 | 53.4 | 3.5 | 4.8
CC1(C)CC2C3=CCC4[C@@]5(C)CCC(O)[C@@](C)(CO)C5CC[C@@]4(C)[C@]3(C)CC(O)[C@@]2(CO)C(O)C1O (some centres not stated) | . | . | . | . | 2.4
CC(C)Oc1ccc(C=NNC(=O)c2ccc(N(Cc3ccccc3)S(C)(=O)=O)cc2)cc1 | . | . | . | . | -0.2
CCN(CC)S(=O)(=O)c1ccc(Cl)nc1 | 8.1 | 15.4 | -9.9 | 63.3* | -0.9
COCCn1c(=NC(=O)c2sc3ccccc3c2Cl)sc2cc(S(N)(=O)=O)ccc21 | 28.5 | 11.3 | 5.0 | 4.4 | .
Cc1c(C)c2c(OCC(=O)NC3CC3)cc3c(c2oc1=O)CCC(C)(C)O3 | 13.2 | 0.3 | 3.7 | + | .
COc1ccc(C(=O)CN2CCN(CCN3C(=O)c4cccc5cccc(c45)C3=O)CC2)cc1 | 45.7* | . | 35.6 | 3.8 | 4.9
COCCn1c(=N)c(C(=O)NCc2ccco2)cc2c(=O)n3ccccc3nc21 | 2.6 | 10.2 | -4.3 | 137.8* | 14.2
